Source: PubChem BioAssay (NCI)
Compounds without any hit were thinned out: in the full panel of roughly 83,000, 20% have a hit.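 The test compound was applied at a single concentration to cells in 96-well plates for 48 hours, and percent growth was recorded.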 Active and inactive are the calls of the source. How the source made its calls: active means growth percent below 10; inactive means the rest.

What was measured:
Test in all cases: NCI-60 one-dose screen, 48 h (100 = growth as untreated, 0 = no growth, -100 = all killed)
Conditions in all cases: 10 µM unless noted
NCI-H23 lung = system: NCI-H23 lung
NCI-H226 lung = system: NCI-H226 lung
NCI-H322M lung = system: NCI-H322M lung
HOP-62 NSCLC = system: HOP-62 NSCLC
NCI-H460 lung = system: NCI-H460 lung
HOP-92 NSCLC = system: HOP-92 NSCLC
NCI-H522 lung = system: NCI-H522 lung
A549/ATCC NSCLC = system: A549/ATCC NSCLC
786-0 renal = system: 786-0 renal
COLO 205 colon = system: COLO 205 colon
DU-145 prostate = system: DU-145 prostate
K-562 leukemia = system: K-562 leukemia
MALME-3M melanoma = system: MALME-3M melanoma
MDA-MB-231 breast = system: MDA-MB-231 breast
RXF 393 renal = system: RXF 393 renal
SF-268 CNS = system: SF-268 CNS
SF-295 CNS = system: SF-295 CNS
SF-539 CNS = system: SF-539 CNS
UACC-257 melanoma = system: UACC-257 melanoma
M14 melanoma = system: M14 melanoma

Measured: growth

Cc1ccc(Nc2nnc(-c3ccc(Cl)cc3)o2)c(C)c1
inactive: NCI-H23 lung 84.4% | NCI-H226 lung 99.6% | NCI-H322M lung 102% | HOP-62 NSCLC 81.8% | NCI-H460 lung 97.1% | HOP-92 NSCLC 107% | NCI-H522 lung 41% | A549/ATCC NSCLC 79.2% | 786-0 renal 89.3% | COLO 205 colon 81.4% | DU-145 prostate 93.5% | K-562 leukemia 24.8% | MALME-3M melanoma 62.1% | MDA-MB-231 breast 76.3% | RXF 393 renal 93.8% | SF-268 CNS 90.3% | SF-295 CNS 80.7% | SF-539 CNS 79% | UACC-257 melanoma 87.8% | M14 melanoma 57.6%

O=C1Nc2ccc3c(c2/C1=C\c1cc2c(cc1Br)OCO2)OCO3
inactive: NCI-H23 lung 19.5% | NCI-H226 lung 13.4% | NCI-H522 lung 16.4% | A549/ATCC NSCLC 27.9% | 786-0 renal 10.7% | K-562 leukemia 14.9% | MDA-MB-231 breast 24.5% | SF-268 CNS 33.8% | SF-295 CNS 11.2% | UACC-257 melanoma 58.3%
active: NCI-H322M lung 1.4% | HOP-62 NSCLC -21.3% | NCI-H460 lung -31.2% | HOP-92 NSCLC -5.47% | COLO 205 colon -37.1% | DU-145 prostate -12.6% | MALME-3M melanoma -5.38% | RXF 393 renal -16.3% | SF-539 CNS -36% | M14 melanoma -6.52%

COc1cc(C2C3=C(COC3=O)Nc3cc4c(cc32)OCO4)cc2c1OCO2 (stereo not given)
inactive: NCI-H23 lung 40.3% | NCI-H226 lung 19.2% | NCI-H322M lung 48.5% | HOP-62 NSCLC 36% | HOP-92 NSCLC 40.6% | A549/ATCC NSCLC 11.9% | 786-0 renal 19.9% | MALME-3M melanoma 53.8% | MDA-MB-231 breast 11.1% | RXF 393 renal 18.5% | SF-268 CNS 20.1% | UACC-257 melanoma 65.1%
active: NCI-H460 lung 2.94% | NCI-H522 lung 5.26% | COLO 205 colon -51.5% | DU-145 prostate -19.5% | K-562 leukemia 7.92% | SF-295 CNS 5.02% | SF-539 CNS -0.0643% | M14 melanoma 5.48%

O=C(O)COc1ccc(-c2cssc2=S)cc1
inactive: NCI-H23 lung 102% | NCI-H226 lung 99.1% | NCI-H322M lung 104% | HOP-62 NSCLC 104% | NCI-H460 lung 113% | HOP-92 NSCLC 111% | NCI-H522 lung 85.6% | A549/ATCC NSCLC 97.6% | 786-0 renal 101% | COLO 205 colon 109% | DU-145 prostate 120% | K-562 leukemia 115% | MALME-3M melanoma 97% | MDA-MB-231 breast 110% | RXF 393 renal 107% | SF-268 CNS 105% | SF-295 CNS 97.3% | SF-539 CNS 96.3% | UACC-257 melanoma 94.5% | M14 melanoma 105%

Nc1cccc(-c2nc3sccn3c2-c2ccnc(NCCCNS(=O)(=O)c3cccc4ccccc34)n2)c1
inactive: NCI-H23 lung 44.3% | NCI-H226 lung 29.8% | NCI-H322M lung 63.5% | HOP-62 NSCLC 64.3% | NCI-H460 lung 35.5% | HOP-92 NSCLC 92.4% | NCI-H522 lung 34.9% | A549/ATCC NSCLC 39.2% | 786-0 renal 53.9% | COLO 205 colon 24.1% | DU-145 prostate 47.9% | K-562 leukemia 22.6% | MALME-3M melanoma 62.2% | MDA-MB-231 breast 39.5% | RXF 393 renal 57.4% | SF-268 CNS 49.2% | SF-295 CNS 38.3% | SF-539 CNS 65.9% | UACC-257 melanoma 47.9% | M14 melanoma 43.8%

Cn1ccc(Nc2nccc(Oc3ccc(C(=O)Nc4cccc(F)c4)c(Cl)c3)n2)c1
inactive: NCI-H23 lung 67.3% | NCI-H226 lung 68% | NCI-H322M lung 48.4% | HOP-62 NSCLC 100% | NCI-H460 lung 106% | HOP-92 NSCLC 76.4% | NCI-H522 lung 43.1% | A549/ATCC NSCLC 97.2% | 786-0 renal 79.8% | COLO 205 colon 105% | DU-145 prostate 47.9% | K-562 leukemia 70.6% | MALME-3M melanoma 94.6% | MDA-MB-231 breast 99% | RXF 393 renal 105% | SF-268 CNS 79.4% | SF-295 CNS 61.8% | SF-539 CNS 84.9% | UACC-257 melanoma 79.5% | M14 melanoma 96.9%

CCN(CC)CCCNc1nccc2ccc(Cl)cc12
inactive: NCI-H23 lung 107% | NCI-H226 lung 97.9% | NCI-H322M lung 104% | HOP-62 NSCLC 96.5% | NCI-H460 lung 103% | HOP-92 NSCLC 68.1% | NCI-H522 lung 102% | A549/ATCC NSCLC 94.9% | 786-0 renal 104% | COLO 205 colon 108% | DU-145 prostate 113% | K-562 leukemia 107% | MALME-3M melanoma 111% | MDA-MB-231 breast 87% | RXF 393 renal 97.6% | SF-268 CNS 111% | SF-295 CNS 100% | SF-539 CNS 104% | UACC-257 melanoma 91% | M14 melanoma 95%

Oc1ccccc1/C=N/NC(=S)NC1CC2C=CC1C2 (stereo not given)
inactive: NCI-H23 lung 56.3% | NCI-H226 lung 107% | NCI-H322M lung 83.1% | HOP-62 NSCLC 85.6% | NCI-H460 lung 16.6% | HOP-92 NSCLC 82.4% | NCI-H522 lung 60.3% | A549/ATCC NSCLC 69.9% | 786-0 renal 83.4% | COLO 205 colon 108% | DU-145 prostate 88.7% | K-562 leukemia 33.3% | MALME-3M melanoma 102% | MDA-MB-231 breast 84.2% | RXF 393 renal 68.3% | SF-268 CNS 67.8% | SF-295 CNS 85% | SF-539 CNS 93.8% | UACC-257 melanoma 76.8% | M14 melanoma 47.7%

COc1cccc(/C=C2\Oc3cc(OCCCN4CCCC4)ccc3C2=O)c1OC
inactive: NCI-H23 lung 96.8% | NCI-H226 lung 86% | NCI-H322M lung 92.8% | HOP-62 NSCLC 97.7% | NCI-H460 lung 96.2% | HOP-92 NSCLC 91.2% | NCI-H522 lung 91.5% | A549/ATCC NSCLC 97.2% | 786-0 renal 98.5% | COLO 205 colon 105% | DU-145 prostate 106% | K-562 leukemia 73% | MALME-3M melanoma 94% | MDA-MB-231 breast 97.2% | RXF 393 renal 93.1% | SF-268 CNS 91.9% | SF-295 CNS 97.4% | SF-539 CNS 94.6% | UACC-257 melanoma 99.3% | M14 melanoma 91.5%

C/C=C/C1=CN2C(=O)c3cc(OC4OC(C)C(NC)C(C)(O)C4O)c(C)cc3N=C[C@@H]2C1 (stereo not given in full)
active: NCI-H23 lung -31.7% | NCI-H226 lung 6.1% | NCI-H322M lung -20.1% | HOP-62 NSCLC -8.97% | NCI-H460 lung -18.4% | HOP-92 NSCLC 2.06% | NCI-H522 lung -12.7% | A549/ATCC NSCLC 7.17% | 786-0 renal 0.564% | COLO 205 colon -42.4% | DU-145 prostate -18.6% | K-562 leukemia 5.83% | MALME-3M melanoma -43% | RXF 393 renal -44.9% | SF-268 CNS -28.8% | SF-295 CNS -23.1% | SF-539 CNS -44.9% | UACC-257 melanoma -1.62% | M14 melanoma -60.5%
inactive: MDA-MB-231 breast 15.7%

CN(C[C@H]1Cc2c(cccc2N2CCN(c3ncccn3)CC2)CN1)[C@H]1CCCc2cccnc21
inactive: NCI-H23 lung 45.5% | NCI-H226 lung 39.4% | NCI-H322M lung 50.3% | HOP-62 NSCLC 17.2% | NCI-H460 lung 20.7% | HOP-92 NSCLC 27.4% | NCI-H522 lung 52.6% | A549/ATCC NSCLC 25.7% | 786-0 renal 39.5% | COLO 205 colon 10.2% | DU-145 prostate 55% | MALME-3M melanoma 82.7% | MDA-MB-231 breast 52.9% | RXF 393 renal 57.6% | SF-268 CNS 60% | SF-295 CNS 44.4% | SF-539 CNS 55.5% | UACC-257 melanoma 55.1% | M14 melanoma 53.7%
active: K-562 leukemia 8.04%

CC(C)(C)c1[nH]nc2c1C(c1cc3ccccc3[nH]c1=O)Nc1cc(C(=O)Nc3ccc(Cl)cc3)ccc1N2 (stereo not given)
inactive: NCI-H23 lung 78.9% | NCI-H226 lung 105% | NCI-H322M lung 78.6% | HOP-62 NSCLC 83.6% | NCI-H460 lung 74.1% | HOP-92 NSCLC 86.1% | NCI-H522 lung 74.5% | A549/ATCC NSCLC 89.6% | 786-0 renal 66.1% | COLO 205 colon 83.6% | DU-145 prostate 83.8% | K-562 leukemia 39.2% | MALME-3M melanoma 80.6% | MDA-MB-231 breast 85.6% | RXF 393 renal 43.9% | SF-268 CNS 62.2% | SF-295 CNS 38.5% | SF-539 CNS 85.8% | UACC-257 melanoma 83.9% | M14 melanoma 53.5%

COc1cc(/C=N\NC(=O)CN2CCN(c3cc4c(cc3F)c(=O)c(C(=O)N/N=C/c3cc(OC)c(OC)c(OC)c3)cn4C3CC3)CC2)cc(OC)c1OC
inactive: NCI-H322M lung 11.5% | A549/ATCC NSCLC 73.4% | 786-0 renal 54.9% | SF-295 CNS 17.4% | UACC-257 melanoma 22.2% | M14 melanoma 18.2%
active: NCI-H23 lung -36.4% | NCI-H226 lung -64.7% | HOP-62 NSCLC -11.8% | NCI-H460 lung -23.3% | HOP-92 NSCLC -39% | NCI-H522 lung 8.22% | COLO 205 colon 7.48% | DU-145 prostate 8.55% | K-562 leukemia 5.07% | MALME-3M melanoma -15.8% | MDA-MB-231 breast -16.1% | RXF 393 renal -3.67% | SF-268 CNS -6.34% | SF-539 CNS -68.2%

O=C1/C(=C/c2ccc([N+](=O)[O-])cc2)CN(C(=O)CCN2CCC(=NO)CC2)C/C1=C\c1ccc([N+](=O)[O-])cc1
active: NCI-H23 lung 0.382% | NCI-H322M lung -18.7% | HOP-62 NSCLC -21.9% | NCI-H460 lung -46.3% | HOP-92 NSCLC -10.4% | NCI-H522 lung -76.8% | 786-0 renal -37.1% | COLO 205 colon -65.3% | DU-145 prostate -8.07% | K-562 leukemia 7.03% | MALME-3M melanoma -20.3% | MDA-MB-231 breast -69.1% | RXF 393 renal -76.5% | SF-268 CNS -22.4% | SF-295 CNS -28.6% | SF-539 CNS -42.8% | UACC-257 melanoma -4.87% | M14 melanoma -33.4%
inactive: NCI-H226 lung 15.1% | A549/ATCC NSCLC 21.3%
